# GoLoco inh red: RGS12 GoLoco-Gai1 interaction inhibition; P63096; Gai1:RGS12 GoLoco peptide FP, rhodamine, 10 min; Potency, µM (highest dose often 61.6 µM), without a hit: at the top dose activity, negative = inhibition, actives largely listed as inhibitors; hit rate 0.44% among 230,000; AID 880; active means well fitted inhibition curve with a large enough effect, not every such curve was filed as active; inactive means no such curve, though single readings can be large or run the other way; further: nearly all actives have a fitted effect of over 30% in size
# Target sequence (P63096 whole entry, looked up): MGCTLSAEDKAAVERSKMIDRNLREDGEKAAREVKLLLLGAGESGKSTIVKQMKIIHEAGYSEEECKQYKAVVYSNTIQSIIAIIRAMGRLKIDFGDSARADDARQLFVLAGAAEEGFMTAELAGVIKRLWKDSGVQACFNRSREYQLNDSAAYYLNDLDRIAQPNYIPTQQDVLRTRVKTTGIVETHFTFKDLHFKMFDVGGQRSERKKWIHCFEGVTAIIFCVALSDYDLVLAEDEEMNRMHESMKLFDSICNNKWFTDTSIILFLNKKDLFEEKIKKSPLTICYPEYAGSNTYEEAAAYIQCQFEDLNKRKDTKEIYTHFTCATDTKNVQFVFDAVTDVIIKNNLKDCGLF
# JMJD2E inh: JMJD2E (human) inhibition; AID 2147; hit rate 1.6% among 230,000; Potency, µM (titrated, usually from 57.1 µM), without a hit: top-dose activity change, negative = inhibition, usual class: inhibitors; JMJD2E catalytic domain, FDH-coupled NADH fluorescence (FDH is formaldehyde dehydrogenase); B2RXH2; active means well fitted inhibition curve with a large enough effect, not every such curve was filed as active; inconclusive means small, poorly fitted or top-dose-only effect, or another doubt; inactive means no such curve, though single readings can be large or run the other way;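 further: 0% = wells with enzyme and -100% = buffer wells without enzyme; nearly all actives have a fitted effect of over 50% in size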
# Tau fibril FP: blocks human tau fibril formation measured by polarization; P10636; Potency, µM (doses to about 57.7 µM), without a hit: top-dose activity, negative = inhibition, actives largely listed as inhibitors; AID 1468; K18 P301L tau heparin fibrillization, Alexa594 FP, 6 h; hit rate 0.39% among 280,000; further: nearly all actives have a fitted effect of over 55% in size
# Target sequence (P10636 561-689 P618L limits assumed): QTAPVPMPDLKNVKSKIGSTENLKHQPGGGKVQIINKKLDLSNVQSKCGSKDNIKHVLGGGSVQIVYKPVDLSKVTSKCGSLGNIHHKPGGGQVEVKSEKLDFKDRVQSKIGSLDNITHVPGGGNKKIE
#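 K18 P301L tau (15 uM unlabeled/0.24 uM Alexa 594-labeled, final) + compound + heparin 20 uM final; 100 mM NaOAc pH 7; 6 hr 37 C; ThT 30 uM final added, 1 hr RT; FP ex 555/em 632 nm.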
# Tau fluor counter: counter-screen for tau fibril formation inhibitors; tau K18 P301L Alexa594 fluorescence, heparin fibrillization; Potency, µM (titrated, usually from 57.7 µM), inactives show at the top dose activity change, negative = decrease; hit rate 0.93% among 280,000; AID 1463; further: nearly all actives have a fitted effect of over 55% in size
#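 Human K18 P301L tau (15 uM unlabeled plus 0.24 uM Alexa 594-labeled, final) in 100 mM sodium acetate pH 7 was mixed with compound and 20 uM heparin and incubated 6 hr at 37 C.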
# Tau ThT inhib: inhibitors of human tau fibril formation, thioflavin T binding | recombinant tau K18 P301L (four-repeat tau fragment), heparin-induced fibrillization, ThT fluorescence | Potency, µM (series often up to 57.4 µM), for the others: at the top dose activity, negative = inhibition, actives largely listed as inhibitors | P10636 | AID 1460 | hit rate 2.1% among 270,000; further: nearly all actives have a fitted effect of over 55% in size
#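 Tau K18 P301L fragment (15 uM unlabeled plus 0.24 uM Alexa 594-labeled) in 100 mM sodium acetate pH 7 with compound, fibrillization induced by 20 uM heparin for 6 hr at 37 C. Thioflavin T (30 uM) added, fluorescence read after 1 hr (ex 450, em 510 nm).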
# Active calls of the source: *; ? = inconclusive; nt = no result shown; [ ] = dose if it differs, or a comment. Shown are actives, neighbours in structure and some others; about 3.4% of the full set was active somewhere. Unless noted, the call rests on the fitted dose curve; in most records, active means well fitted curve in the direction sought with a large enough effect; inconclusive means small, poorly fitted or top-dose-only effect, or another doubt; inactive means no such curve, though single readings can be large; an effect the other way counts as inactive or inconclusive. Unless noted, on the % scale 0 is the no-effect control and ±100 the full control effect; potency means the concentration at half of the fitted maximal effect.
SMILES,GoLoco inh red,JMJD2E inh,Tau fibril FP,Tau fluor counter,Tau ThT inhib
O=C1Nc2ccc3sc4ccccc4c3c2C1=O,18.1%,-17.5%,4.3%,?,4.47µM*
CCOCCCNC(=O)NC(C)c1c(-n2cccc2)sc2c1CCN(CC)C2 (stereo not drawn),nt,nt,-3.2%,0.2%,-13.3%
COc1ccc(OC)c(CNC(=O)C2CCN(S(=O)(=O)c3cn(C)cn3)CC2)c1,nt,nt,14.1%,13.9%,8.6%
CNC(=O)c1c(NC(=O)c2nc3ccccc3s2)sc2c1CCC2,51.8%,-19.6%,11.6%,?,7.08µM*
O=C1CCCC2=C1C(c1ccc(Cl)cc1)C1C(=O)c3ccccc3C1=N2 (stereo not drawn),17.5%,3.0%,14.0%,22.4µM*[quencher],15.8µM*
COc1ccc(/C=N/N=C2/CC(C)(C)Cc3n[nH]c(=O)cc32)cc1,28.2µM*,31.6µM*,0.1%,-0.1%,?
CCc1ccc(NC(=O)CCN2C(=O)c3cccnc3C2=O)cc1,-2.3%,-1.2%,3.9%,-2.1%,-16.0%
COc1cccc(/C=N/NC(=O)c2ccc(=O)n(C)c2)c1O,9.1%,11.2µM*,-8.4%,-2.7%,-13.5%
CC(/C=C/c1ccco1)=N\NC(=O)CNc1ccc2ccccc2c1,-1.2%,?,8.6%,?,7.94µM*
O=C(/C(=C\c1ccccc1)c1nc2ccccc2[nH]1)c1ccc(Cl)cc1,-13.1%,2.2%,?,-23.7%,22.4µM*
COc1ccccc1-c1cc(=O)c2cc(O)ccc2o1,3.2%,-4.9%,-7.1%,-15.2%,-17.6%
C=CCn1c(CNc2ccc(C)cc2)nnc1SCC(=O)N/N=C/c1ccc(O)cc1O,5.3%,15.8µM*,?,?,?
Cc1cccc(C)c1NC(=O)CCCn1c(=O)c2cccn2c2ccccc21,nt,nt,-5.5%,?,?
Cc1ccc(CCNC(=O)c2ccc3c(c2)N(Cc2ccccc2F)C(=O)c2ccccc2S3=O)cc1 (stereo not drawn),nt,nt,-5.2%,-21.7%,0.4%
CCOc1ccccc1NC(=O)Nc1cc(C(=O)NCc2ccc(C)cc2)ccc1N1CCCC1,nt,nt,5.8%,-3.8%,0.2%
COc1cc(N2CCCC2)ccc1[N+](=O)[O-],7.4%,-1.8%,5.3%,-2.5%,-1.4%
Cc1ccc(N=N/C(=C\O)C(=O)c2ccc(Cl)cc2)cc1,10.7%,0.1%,0.1%,-19.9%,28.2µM*
CCCCCCCCCCCCCCCCCC(=O)OCC(C)O (stereo not drawn),26.1%,nt,?,?,14.1µM*
NC(N)=NC[C@@H]1COC2(CCCCC2)O1,5.6%[21.6 µM],1.4%[25.5 µM],nt,nt,nt
Cc1cn(C)c(CC(=O)Nc2cccc(C#N)c2)c1C(=O)O,nt,nt,-5.1%,-11.8%,-7.7%
CCOc1ccccc1NC(=O)C(OC(=O)c1ccccc1NS(=O)(=O)c1cccs1)c1ccccc1 (stereo not drawn),1.1%,?,-1.3%,-12.5%,5.3%
Cc1cccc(N2CCN(C(=O)c3c4c(nc5ccccc35)C(=O)N(C3CCCCC3)C4)CC2)c1C,nt,nt,-6.1%,-1.9%,?
CCCCCn1c(=O)[nH]c2cc(C(=O)N3CCN(c4cccc(OC)c4)CC3)ccc2c1=O,nt,nt,1.6%,-15.3%,-2.5%
CC(C)C1Nc2c(O)cc(Cl)c([N+](=O)[O-])c2C2C=CCC21 (stereo not drawn),-10.7%,-5.1%,1.8%,?,11.2µM*
Cc1cc2ccccn2c1C(=O)c1ccc(N/N=C/c2ccc(C(=O)O)cc2)c([N+](=O)[O-])c1,22.2%,-16.6%,-6.4%,-27.8%,3.16µM*
SMILES,GoLoco inh red,JMJD2E inh,Tau fibril FP,Tau fluor counter,Tau ThT inhib
Cc1nc(NC(=O)c2ccccc2)sc1-c1csc(Nc2ccc(Cl)cc2)n1,17.1%,-9.2%,5.3%,8.91µM*[quencher],5.01µM*
C/C(=C\C(=S)Nc1ccccc1)Nc1cccc2ccccc12,2.1%,?,-9.4%,-20.9%,?
O=c1c(OC2OC(CO)C(O)C(O)C2OC2OC(CO)C(O)C(O)C2O)c(-c2ccc(O)cc2)oc2cc(O)cc(O)c12 (stereo not drawn),5.3%,28.2µM*,-1.2%,-11.3%,-4.9%
COc1cccc(=O)c2c(C)n(-c3ccc(C(=O)O)cc3)c(C)c12,96.3%,?,?,-13.8%,15.8µM*
Cc1ccc(CCNC(=O)c2ccc3[nH]c(C)c(C)c3c2)cc1,nt,nt,11.6%,?,?
COc1ccc(CNC(=O)CCC2N=C3c4ccccc4N=C(SCc4ccc(F)cc4)N3C2=O)cc1 (stereo not drawn),nt,nt,12.6%,-5.8%,-14.3%
O=C1C(=Cc2ccco2)C(=O)c2ccccc21,-6.1%,-23.5%,?,?,12.6µM*

# Screens as filed in PubChem.
